Calls of active or inactive are those of the source.
Tests used:
[1] = test system: PRMT1 (protein arginine N-methyltransferase 1); test: small molecules binding arginine methyltransferase PRMT1 – biochemical, small-molecule microarray, 635 nm fluorescence, primary screen (AID 1088); details: higher = more signal;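 also: binding of Prmt1 protein to compounds spotted on small-molecule microarray slides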
[2] = growth effects on S. cerevisiae YJM789 – YJM789 clinical isolate, OD600, 24 h, basal, primary screen (AID 1089); details: higher = more signal, called active from +8 up or from −8 down;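 also: growth of clinical yeast isolate S. cerevisiae YJM 789 seeded 1000 cells per well; test concentration not given here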
[3] = S. pombe growth modifiers, basal conditions – strain 972, OD600, 24 h, no modulator, primary screen (AID 1090);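 also: basal condition with compound alone and no growth modifier present; test concentration not given here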; details: S. pombe 972 growth, higher = more signal, called active from +8 up or from −8 down
[4] = budding yeast growth modifiers under rapamycin – strain BY4716, OD600, 96 h, primary screen (AID 1091); also: test concentration not given here; details: S. cerevisiae BY4716 + rapamycin, higher = more signal, called active from +8 up or from −8 down
[5] = biological target: Torsin-1A-interacting protein 2 (Homo sapiens) (UniProt Q8NFQ8); test: small molecules binding lysate-expressed LULL1 – cell lysate, human LULL1 lysate, 635/667 nm fluorescence, primary screen (AID 1092); details: small-molecule microarray, hLULL1 lysate binding, 635 nm fluorescence; higher = more signal;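 also: probe is lysate of COS7 cells overexpressing human LULL1; score merges per-feature 667 nm fluorescence with signal-to-noise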
[6] = optical density change of DRC41 E. coli – strain DRC41, OD650, 24 h, E. coli filamentation project, primary screen (AID 1093);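 also: MC1000 strain lacking acrAB efflux and sulA so SOS filamentation is blocked; test concentration not given here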; details: E. coli DRC41 growth, higher = more signal, called active from +8 up or from −8 down
[7] = probe aLefty2 binding to arrayed compounds – biochemical, biotinylated probe, 635/667 nm fluorescence, primary screen (AID 1094); details: small-molecule microarray, higher = more signal;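 also: score merges spot fluorescence near 667 nm with spot signal-to-noise ratio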
[8] = test system: Noggin (protein binding on small-molecule microarray); test: small molecules binding Noggin protein – biochemical, 635/667 nm fluorescence, primary screen (AID 1095); details: 635 nm fluorescence, higher = more signal;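 also: score merges 667 nm feature fluorescence with signal to noise over triplicate slides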
[9] = biological target: Neurogenic locus notch homolog protein 3 (Homo sapiens) (UniProt Q9UM47); test: small molecules binding NOTCH3 protein – biochemical, 635/667 nm fluorescence, primary screen (AID 1096); details: small-molecule microarray, 635 nm fluorescence, higher = more signal
[10] = probe aEGFR binding to arrayed compounds – biochemical, biotinylated probe, 635/667 nm fluorescence, primary screen (AID 1097); details: small-molecule microarray, higher = more signal;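 also: probe is a biotinylated anti-EGFR antibody binding compounds printed on slides; score combines fluorescence near 667 nm and signal to noise of each spot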

Torsin-1A-interacting protein 2 (Homo sapiens), sequence (Q8NFQ8 whole entry, looked up): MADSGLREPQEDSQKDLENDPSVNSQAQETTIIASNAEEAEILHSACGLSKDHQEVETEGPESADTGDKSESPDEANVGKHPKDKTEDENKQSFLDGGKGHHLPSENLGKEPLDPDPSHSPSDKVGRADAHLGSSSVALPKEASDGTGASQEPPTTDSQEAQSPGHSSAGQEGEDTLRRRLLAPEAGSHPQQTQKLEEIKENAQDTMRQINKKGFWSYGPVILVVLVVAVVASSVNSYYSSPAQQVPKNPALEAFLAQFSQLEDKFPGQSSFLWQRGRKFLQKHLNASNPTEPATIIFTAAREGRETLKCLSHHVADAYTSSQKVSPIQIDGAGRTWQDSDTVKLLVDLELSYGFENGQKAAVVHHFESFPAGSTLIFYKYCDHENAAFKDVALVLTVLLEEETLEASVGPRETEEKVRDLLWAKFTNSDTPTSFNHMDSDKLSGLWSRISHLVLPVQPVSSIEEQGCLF
Neurogenic locus notch homolog protein 3 (Homo sapiens), sequence (Q9UM47 whole entry, looked up): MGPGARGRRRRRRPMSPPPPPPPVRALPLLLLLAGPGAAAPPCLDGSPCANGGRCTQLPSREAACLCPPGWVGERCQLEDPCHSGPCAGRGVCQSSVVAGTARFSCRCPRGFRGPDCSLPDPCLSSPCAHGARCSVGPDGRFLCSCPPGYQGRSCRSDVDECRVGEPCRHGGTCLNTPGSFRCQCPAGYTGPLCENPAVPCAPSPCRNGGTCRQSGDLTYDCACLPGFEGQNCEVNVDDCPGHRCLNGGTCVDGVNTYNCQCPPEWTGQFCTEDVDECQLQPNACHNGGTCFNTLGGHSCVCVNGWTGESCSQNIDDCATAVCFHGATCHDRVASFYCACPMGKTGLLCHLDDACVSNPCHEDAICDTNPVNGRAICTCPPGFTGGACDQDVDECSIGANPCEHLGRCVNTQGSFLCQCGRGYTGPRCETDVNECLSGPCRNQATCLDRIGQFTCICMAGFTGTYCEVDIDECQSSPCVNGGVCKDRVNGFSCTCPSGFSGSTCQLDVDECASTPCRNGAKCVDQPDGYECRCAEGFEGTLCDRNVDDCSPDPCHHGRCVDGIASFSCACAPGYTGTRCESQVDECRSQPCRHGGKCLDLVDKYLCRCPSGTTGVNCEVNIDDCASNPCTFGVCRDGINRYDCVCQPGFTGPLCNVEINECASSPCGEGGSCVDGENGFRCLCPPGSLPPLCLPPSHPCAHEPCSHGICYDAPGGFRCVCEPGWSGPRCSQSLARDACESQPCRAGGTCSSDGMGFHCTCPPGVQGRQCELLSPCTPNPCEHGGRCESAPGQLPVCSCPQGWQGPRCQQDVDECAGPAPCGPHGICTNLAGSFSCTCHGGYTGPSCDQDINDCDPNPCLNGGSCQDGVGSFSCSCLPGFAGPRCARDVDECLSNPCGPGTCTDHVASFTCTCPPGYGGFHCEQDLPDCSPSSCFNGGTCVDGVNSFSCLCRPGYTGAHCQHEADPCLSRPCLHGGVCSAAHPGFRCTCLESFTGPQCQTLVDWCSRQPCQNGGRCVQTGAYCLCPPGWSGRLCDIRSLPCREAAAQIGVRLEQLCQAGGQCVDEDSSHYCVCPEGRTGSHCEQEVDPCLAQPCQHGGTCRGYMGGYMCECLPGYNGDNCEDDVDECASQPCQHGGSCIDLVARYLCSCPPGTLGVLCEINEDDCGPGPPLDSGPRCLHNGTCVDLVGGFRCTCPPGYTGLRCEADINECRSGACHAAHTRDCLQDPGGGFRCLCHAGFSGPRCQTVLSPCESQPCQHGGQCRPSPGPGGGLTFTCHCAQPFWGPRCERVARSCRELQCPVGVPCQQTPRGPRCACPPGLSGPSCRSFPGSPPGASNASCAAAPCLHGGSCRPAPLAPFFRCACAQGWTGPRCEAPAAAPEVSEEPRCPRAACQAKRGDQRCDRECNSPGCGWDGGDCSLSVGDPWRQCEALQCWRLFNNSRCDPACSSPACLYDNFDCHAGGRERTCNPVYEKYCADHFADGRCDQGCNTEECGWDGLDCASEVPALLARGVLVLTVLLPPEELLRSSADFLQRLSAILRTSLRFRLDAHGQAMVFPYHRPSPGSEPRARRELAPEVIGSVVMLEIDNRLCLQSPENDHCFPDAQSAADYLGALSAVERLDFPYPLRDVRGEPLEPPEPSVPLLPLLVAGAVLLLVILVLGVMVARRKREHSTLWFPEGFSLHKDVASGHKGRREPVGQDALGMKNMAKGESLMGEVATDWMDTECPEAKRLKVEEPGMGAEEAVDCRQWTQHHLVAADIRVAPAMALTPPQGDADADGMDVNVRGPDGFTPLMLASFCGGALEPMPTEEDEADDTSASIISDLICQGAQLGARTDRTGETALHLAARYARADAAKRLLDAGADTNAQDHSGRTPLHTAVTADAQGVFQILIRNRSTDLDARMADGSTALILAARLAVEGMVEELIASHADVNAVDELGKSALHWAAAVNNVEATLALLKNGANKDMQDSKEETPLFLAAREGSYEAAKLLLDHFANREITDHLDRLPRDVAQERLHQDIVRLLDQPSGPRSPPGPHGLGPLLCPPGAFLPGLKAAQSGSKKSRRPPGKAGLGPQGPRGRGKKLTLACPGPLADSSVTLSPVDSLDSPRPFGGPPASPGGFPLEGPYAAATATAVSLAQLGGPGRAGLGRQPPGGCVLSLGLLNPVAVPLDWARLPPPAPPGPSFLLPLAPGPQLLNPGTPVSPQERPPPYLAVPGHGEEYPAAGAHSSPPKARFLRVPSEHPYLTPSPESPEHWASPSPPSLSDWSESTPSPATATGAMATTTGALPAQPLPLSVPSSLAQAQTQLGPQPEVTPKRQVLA

| SMILES | composite z-score [1] | z-score [2] | z-score [3] | z-score [4] | composite z-score [5] | z-score [6] | composite z-score [7] | composite z-score [8] | composite z-score [9] | composite z-score [10] |
| --- | --- | --- | --- | --- | --- | --- | --- | --- | --- | --- |
| C=C(COC)/C(=C/C[C@H](OC(C)=O)c1ccc(OCCO)cc1)c1cnc2ccccc2c1 | 1.46 | 1.53 (inactive) | -1.49 (inactive) | 1.09 (inactive) | 1.05 | 1.12 (inactive) | 0.0707 | 0.935 | 1.1 | -0.0039 |
| CC(C)CN1C(=O)[C@@]2(Cc3ccccc31)c1ccccc1C(=O)N(C1CCCCC1)[C@H]2c1ccc(CO)cc1 | 0.499 | -1.6 (inactive) | -1.32 (inactive) | -2.34 (inactive) | 2.01 | 1.56 (inactive) | -0.121 | -0.901 | -1.35 | -0.179 |
| O=C1OCC=C[C@H]2OC34C=CCN(Cc5ccccc5)C(=O)[C@H]3N(CCO)C(=O)[C@@H]4[C@@H]12 (stereo not given in full) | 0.409 | -0.308 (inactive) | 0.176 (inactive) | -1.17 (inactive) | 2.08 | 2.13 (inactive) | -0.232 | -1.41 | -0.159 | -0.172 |
| CC(C)(C)OC(=O)CC[C@]1(C(=O)NCCN2CCOCC2)N=C(c2ccc(OCCCO)cc2)O[C@H]1c1ccccc1CN=[N+]=[N-] | 0.82 | -1.29 (inactive) | -0.981 (inactive) | -1.35 (inactive) | 3.06 | 1.71 (inactive) | -0.0384 | -0.541 | 0.343 | 0.0074 |
| C=CC[C@@]12N=C(c3ccc(OCCCO)cc3)O[C@@H]1c1ccccc1CN(Cc1ccccc1)C2=O | 1.54 | -0.127 (inactive) | -3.56 (inactive) | 5.67 (inactive) | 2.86 | 1.1 (inactive) | 0.258 | 0.347 | 0.7 | 0.0122 |
| Cc1ccc(S[C@]2(C(=O)O)CC(=O)N(Cc3cc(C(F)(F)F)cc(C(F)(F)F)c3)[C@@H]2c2ccc(CO)cc2I)cc1 | 1.33 | -0.455 (inactive) | -2.26 (inactive) | 2.31 (inactive) | 1.59 | 0.663 (inactive) | 0.107 | -1.49 | -0.913 | -0.264 |
| COc1ccc([Si](C)(C)[C@H]2[C@H](CCO)O[C@@]3(C(=O)N(Cc4ccc(N5CCCCC5=O)cc4)c4ccccc43)[C@@H]2C)cc1 | 1.54 | -0.025 (inactive) | -0.717 (inactive) | 2.28 (inactive) | 1.88 | 1.9 (inactive) | -0.116 | 0.993 | 1.07 | -0.0288 |
| CCCC=C(CCC)[C@@H](NC(=O)c1ccccc1)c1ccccc1 | -0.732 | 0.0874 (inactive) | -0.272 (inactive) | 0.912 (inactive) | 0.446 | -0.494 (inactive) | -0.0446 | -0.96 | -0.177 | -0.0828 |
| CCN1C(C)=C(C(=O)OC)[C@@H](c2ccccc2)N2C(=O)[C@](O)(C(=O)OC)[C@@H](c3ccccc3)C(C(=O)c3ccccc3)=C12 | 0.481 | -0.59 (inactive) | -4.98 (inactive) | -0.714 (inactive) | 1.41 | 1.43 (inactive) | -0.132 | 0.416 | 0.685 | 0.0255 |
| O=C1c2ccccc2[C@](Cc2ccccc2I)(C(=O)NCC(F)(F)F)[C@H](c2ccc(CO)cc2)N1Cc1ccccc1C(F)(F)F | 1.34 | 0.129 (inactive) | -1.15 (inactive) | -1.32 (inactive) | 2.54 | 0.098 (inactive) | -0.366 | -0.11 | 1.02 | 0.0443 |
| COc1cccc([C@@H]2[C@@H](C)CC[C@H]3C(=O)N4[C@H](c5cccc(OC)c5)[C@@H](C)CC[C@H]4C(=O)N23)c1 | 0.606 | -2.34 (inactive) | -1.46 (inactive) | -0.616 (inactive) | 0.474 | 0.368 (inactive) | -0.138 | 0.603 | 1.05 | -0.0082 |
